Laboratory results as given in PubChem BioAssay (NCATS).
Inconclusive results are not listed. A call without a number means that no potency is given here. A number with no mark means an inactive call. The source made the active and inactive calls. The call rests on the fitted dose curve.

How the values were obtained:
[1] = Primary qHTS for inhibitors of SARS-S pseudo-typed particle cell entry (AID 1479145); further: nearly all actives have a fitted effect of over 45% in size; further: potency means the concentration at half of the fitted maximal effect; on activity change, negative = inhibition: series mostly up to about 57 µM
[2] = Primary qHTS for Huh7 cytotoxicity: counterscreen for inhibitors of MERS-S pseudotyped particle cell entry (AID 1479147)
[3] = Primary qHTS for inhibitors of MERS-S pseudo-typed particle cell entry (AID 1479149); further: nearly all actives have a fitted effect of over 60% in size; on activity change, negative = inhibition: series mostly up to about 57 µM
[4] = Primary qHTS for Vero E6 cytotoxicity: counterscreen for inhibitors of SARS-S pseudo-typed particle cell entry (AID 1479150)

Row | Structure (SMILES) | Potency [1] | Potency [2] | Potency [3] | Potency [4] | activity change, negative = inhibition [1] | outcome [2] | outcome [3] | outcome [4]
1 | CCC(Cc1c(I)cc(I)c(N)c1I)C(=O)O (configuration not stated) | inactive | inactive | inactive | inactive |  |  |  | 
2 | C[C@](O)(CS(=O)(=O)c1ccc(F)cc1)C(=O)Nc1ccc(C#N)c(C(F)(F)F)c1 | inactive | inactive | inactive | inactive |  |  |  | 
3 | Nc1nc(/C(=C/CC(=O)O)C(=O)N[C@@H]2C(=O)N3C(C(=O)O)=CCS[C@H]23)cs1 | inactive | inactive | inactive | inactive |  |  |  | 
4 | CC1CCN(CCCC(=O)c2ccc(F)cc2)CC1 | inactive | inactive | inactive | inactive |  |  |  | 
5 | O=C(O)Cc1cccc(-c2cc(CCCCCCc3ccc(O[C@H]4O[C@H](CO)[C@@H](O)[C@H](O)[C@@H]4O)c(-c4cccc(CC(=O)O)c4)c3)ccc2O[C@H]2O[C@H](CO)[C@@H](O)[C@H](O)[C@@H]2O)c1 |  |  |  |  | -22.9% [at 0.573 µM] | inactive [at 0.573 µM] | inactive [at 0.573 µM] | inactive [at 0.573 µM]
6 | CC(=O)OCC1=C(C(=O)O)N2C(=O)[C@@H](NC(=O)Cc3cccs3)[C@H]2SC1 | inactive | inactive | inactive | inactive |  |  |  | 
7 | CCCC(=O)O[C@]1(C(=O)COC(=O)CC)CC[C@H]2[C@@H]3CCC4=CC(=O)CC[C@]4(C)[C@H]3[C@@H](O)C[C@@]21C | inactive | inactive | inactive | inactive |  |  |  | 
8 | COc1ccc2cccc(CCNC(C)=O)c2c1 | inactive | inactive | inactive | inactive |  |  |  | 
9 | COc1cc2c3cc1Oc1cc(ccc1O)C[C@@H]1c4c(cc(OC)c(O)c4Oc4ccc(cc4)C[C@@H]3N(C)CC2)CC[N+]1(C)C | inactive | inactive | inactive | inactive |  |  |  | 
10 | CCCC(=O)O[C@]1(C(=O)CO)CC[C@H]2[C@@H]3CCC4=CC(=O)CC[C@]4(C)[C@H]3[C@@H](O)C[C@@]21C | inactive | inactive | inactive | inactive |  |  |  | 
11 | CC(C)(Oc1ccc(C2CC2(Cl)Cl)cc1)C(=O)O (configuration not stated) | inactive | inactive | inactive | inactive |  |  |  | 
12 | CC(C)(C(=O)c1cccnc1)c1cccnc1 | inactive | inactive | inactive | inactive |  |  |  | 
13 | CCCCC(CC)COC(=O)c1ccccc1O (configuration not stated) | inactive | inactive | inactive | inactive |  |  |  | 
14 | CCCCCCCCCCCCOCCO | inactive | inactive | inactive | inactive |  |  |  | 
15 | NCCCCCC(=O)O | inactive | inactive | inactive | inactive |  |  |  | 
16 | Nc1nc(=O)n([C@@H]2CS[C@H](CO)O2)cc1F | inactive | inactive | inactive | inactive |  |  |  | 
17 | CCN1CCC[C@H]1CNC(=O)c1cc(S(N)(=O)=O)ccc1OC | inactive | inactive | inactive | inactive |  |  |  | 

Row | Structure (SMILES) | Potency [1] | Potency [2] | Potency [3] | Potency [4] | activity change, negative = inhibition [1] | outcome [2] | outcome [3] | outcome [4]
18 | CC(C(=O)O)c1ccc(C(=O)c2ccccc2)s1 (configuration not stated) | inactive | inactive | inactive | inactive |  |  |  | 
19 | NS(=O)(=O)c1cc2c(cc1C(F)(F)F)NC(Cc1ccccc1)NS2(=O)=O (configuration not stated) | inactive | inactive | inactive | inactive |  |  |  | 
20 | CC(=O)NC[C@H]1CN(c2ccc(N3CCOCC3)c(F)c2)C(=O)O1 | inactive | inactive | inactive | inactive |  |  |  | 
21 | O=C(O)Cc1cccc2ccccc12 | inactive | inactive | inactive | inactive |  |  |  | 
22 | CC(C)=CCC/C(C)=C/CO | inactive | inactive | inactive | inactive |  |  |  | 
23 | CC(CSC(=O)c1ccccc1)C(=O)N1C[C@@H](Sc2ccccc2)C[C@H]1C(=O)O (some centres not stated) | inactive | inactive | inactive | inactive |  |  |  | 
24 | CCCC(O)C(CC)CO (configuration not stated) | inactive | inactive | inactive | inactive |  |  |  | 
25 | Clc1cccc(C(c2ccc3nc[nH]c3c2)n2ccnc2)c1 (configuration not stated) | inactive | inactive | inactive | inactive |  |  |  | 
26 | CCOC(=O)c1ccc(N)cc1 | inactive | inactive | inactive | inactive |  |  |  | 
27 | CC(C)(C)NCC(O)COc1ccccc1OCC1CCCO1 (configuration not stated) | inactive | inactive | inactive | inactive |  |  |  | 
28 | CCOc1ccc(NC(=O)CC(C)O)cc1 (configuration not stated) | inactive | inactive | inactive | inactive |  |  |  | 
29 | C[C@H]1C[C@@H]2[C@H]([C@@H](O)C[C@@]3(C)[C@H]2CC[C@]3(O)C(=O)CO)[C@@]2(C)C=CC(=O)C=C12 | inactive | inactive | inactive | inactive |  |  |  | 
30 | CCCCCCCCCCCCCCCCOP(=O)([O-])OCC[N+](C)(C)C | 14.1 µM (active) | inactive | inactive | inactive |  |  |  | 
31 | O=c1cc[nH]c(=O)[nH]1 | inactive | inactive | inactive | inactive |  |  |  | 
32 | Cc1ncc(CO)c(CO)c1O | inactive | inactive | inactive | inactive |  |  |  | 
33 | O=C(O)/C=C(\CC(=O)O)C(=O)O | inactive | inactive | inactive | inactive |  |  |  | 
